Measured values published in PubChem BioAssay (NCI).
Compounds without any hit were thinned out: in the full panel of roughly 79,000, 15% have a hit. A number with no mark means an inactive call. Activity calls are given as the source filed them. Cut-off read from the data, not from the text of the source: active = growth inhibition above about 70%; inactive = the rest.

assay: NCI Yeast Anticancer Drug Screen. Data for the mec2-1 strain (AID 157); conditions: S. cerevisiae mec2-1 strain, at 50.0 µM, stronger effect = higher value
How it was run: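 Each compound was tested on mec2-1 yeast, a strain altered in DNA damage repair or cell cycle control. Growth inhibition is reported relative to vehicle.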

Row | Compound | growth inhibition
1 | COC(=O)c1nc(=S)[nH]c(C(=O)OC)c1C(=O)c1ccc(Cl)c(Cl)c1 | 99% (active)
2 | NC(=Nc1nc(-c2ccccn2)cc2ccccc12)c1ccccn1 | 67.7%
3 | Cc1nc(Sc2nc3ccc([N+](=O)[O-])cc3s2)sc1C | 86.5% (active)
4 | NC(=S)Nc1ccc2c(c1)Cc1ccccc1-2 | -0.4%
5 | CN(C)CCN(C)CC(C)(C)C(=O)/C=C/c1ccc(Cl)c(Cl)c1 | 78.1% (active)
6 | CCCCCCCCCCCCCCCc1ccc(C(=O)C[n+]2ccccc2)cc1 | 89.7% (active)
7 | O=C(CCl)N(c1ccccc1)c1ccccc1 | 90.2% (active)
8 | CCOC(=O)C1=C(C(=O)c2ccccc2)C(c2cccc([N+](=O)[O-])c2)C(C(=O)c2ccccc2)=C(C(=O)OCC)N1 | 25.6%
9 | CCN1CCCC(Nc2cc(C)nc(/N=C(/N)Nc3ccc(Cl)c(Cl)c3)n2)C1 (stereo unspecified) | 92% (active)
10 | CCc1cnc2ccccc2c1/C=C/c1ccc(N(C)C)cc1 | 97.3% (active)
11 | O=[N+]([O-])c1ccc2c(c1)Cc1ccccc1-2 | 9.35%
12 | Fc1ccc(NCCS)cc1 | 87.8% (active)
13 | CCCCC(C=O)(C=C=C(C)C)CC (stereo unspecified) | 52.1%
14 | CN(C)c1ccc(/C=C/c2cc[n+](C)c(/C=C/c3ccc(N(C)C)cc3)c2)cc1 | 93.3% (active)
15 | COc1cc([C@@H]2c3cc4c(cc3[C@H](OC3OC5COC(c6ccccc6)OC5C(O)C3O)[C@H]3COC(=O)[C@H]23)OCO4)cc(OC)c1OC (stereo partly specified) | 81% (active)
16 | OC(c1cc(-c2ccc(Cl)cc2)nc2c(Cl)cccc12)C1CCCCN1 (stereo unspecified) | 99.8% (active)
